Compound activity (PubChem)
Hits are enriched below; roughly 0.97% of the tested compounds scored in any of these assays.
CCT modulator: High-Throughput Screening for Modulators of Cytosolic Chaperonin Activity; purified chaperonin ATPase assay, HTRF ADP detection, 30 min; 360,000 tested, 0.3% active; activity change, % (no concentration beside the values), hits read low; in the data active means activity change below about -30%
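We incubate TRiC, 40 or 20 nM final, with library compounds at 76 uM and 10 uM ATP for 30 min at 37 °C. ADP formed is detected with Transcreener HTRF reagents after 30 min at room temperature.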
Six1-Eya2 blk: qHTS Assay for Inhibitors of the Six1/Eya2 Interaction | Homeobox protein SIX1 (Homo sapiens) + Protein phosphatase EYA2 (Homo sapiens), … | AlphaScreen GST-Six1/His-Eya2 binding, biochemical; hits give low values | activity change, % (concentration not given with the values) | 360,000 tested, 0.56% active | AID 651725, 2012
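Six1/Eya2 binding was read as AlphaScreen signal after compounds were pinned into GST-Six1 plus His-tagged Eya2 (5X stock 250/500 nM) in pH 8.0 Tris/NaCl/TCEP buffer, beads added, then incubated 1 h, 37 C, dark.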
PI4K2A block: qHTS for small molecular inhibitors of PI4K2A | Phosphatidylinositol 4-kinase type 2-alpha (Homo sapiens), Q9BTU6 | purified PI4K2A, ADP-Glo luminescence, 1 h; hits give low values | activity change, negative = inhibition, % at 76.9 µM | 420,000 tested, 0.13% active | AID 1346378, 2018; in the data active means activity change below about -50%; inconclusive means mostly about -30% to -49%;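 further: -100% = wells without enzyme as full effect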
Target sequence (Q9BTU6 whole entry, looked up): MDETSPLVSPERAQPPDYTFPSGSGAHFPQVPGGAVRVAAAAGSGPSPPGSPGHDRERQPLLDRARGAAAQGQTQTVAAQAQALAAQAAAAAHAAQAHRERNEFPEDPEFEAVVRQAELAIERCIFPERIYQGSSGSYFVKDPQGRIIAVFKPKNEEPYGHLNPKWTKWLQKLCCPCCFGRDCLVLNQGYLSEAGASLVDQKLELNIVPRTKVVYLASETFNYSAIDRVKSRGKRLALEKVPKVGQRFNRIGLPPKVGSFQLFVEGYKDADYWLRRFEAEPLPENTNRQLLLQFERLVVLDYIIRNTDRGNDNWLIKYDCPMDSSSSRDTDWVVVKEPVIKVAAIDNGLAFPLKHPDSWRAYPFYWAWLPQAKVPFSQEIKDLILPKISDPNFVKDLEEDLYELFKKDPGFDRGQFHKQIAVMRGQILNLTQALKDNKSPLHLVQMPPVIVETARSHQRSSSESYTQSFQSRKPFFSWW
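PI4K2A activity was measured by ADP-Glo luminescence: enzyme (4 ug/mL stock) and phosphatidylinositol (1.2 mM stock) in Tris pH 7.5/MgCl2/EGTA/Triton X-100 buffer were reacted with ATP (300 microM stock) for one hour at ambient temperature.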
Eya2 phos inh: qHTS Assay for Inhibitors of the Phosphatase Activity of Eya2; Protein phosphatase EYA2 (Homo sapiens), O00167; recombinant Eya2, OMFP fluorescence dephosphorylation (OMFP is methylfluorescein phosphate); Potency, µM (top dose mostly 76.9 µM), for inactives: at the top dose activity, negative = inhibition, actives largely listed as inhibitors; 330,000 tested, 0.006% active; active means well fitted inhibition curve with a large enough effect; inconclusive means small, poorly fitted or top-dose-only effect, or effect the other way; further: potency means the concentration at half of the fitted maximal effect
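Eya2 protein (added as 0.2 uM solution) was preincubated with compound for 10 min at ambient temperature in 50 mM HEPES pH 7.5, 50 mM NaCl, 5 uM MgCl2, 0.05% BSA, 1 mM DTT. OMFP (added at 50 uM) then reacted 10 min; fluorescence read at 485/525 nm.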
CtBP-E1A inh: qHTS Assay for Inhibitors of the CtBP/E1A Interaction | 340,000 tested, 0.49% active | AlphaScreen GST-E1A/His-CtBP binding, 1536-well; hits give low values | activity change, % (no concentration beside the values) | AID 651724, 2012 | CtBP / adenovirus E1A interaction (AlphaScreen)
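Steps: dispense buffer (Tris pH 8.0, NaCl 300 mM, TCEP 1 mM, BSA, Tween 20); add 5X protein mix (GST-E1A, His-CtBP, 125 nM each); pin 23 nL compound; 2 h at 37 °C, dark; add 5X beads (50 ug/mL); 1 h; read.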
* marks the source's active call; other numbers are inactive results; i = inactive; ? = inconclusive; . = no result shown; ! = not active in a repeat. Unless noted, no stated cut-off is given here; in the data, active means activity change below about -65%; inconclusive means mostly about -30% to -63%; inactive means weaker than that. Unless noted, on the % scale 0 is the no-effect control and ±100 the full control effect.

SMILES	CCT modulator	Six1-Eya2 blk	PI4K2A block	Eya2 phos inh	CtBP-E1A inh
COc1ccc(N(CC(=O)Nc2nccs2)S(=O)(=O)c2c(C)[nH]c(=O)[nH]c2=O)cc1	-37*	-5	-2	-20%	.
O=C(CCC(=O)Nc1cccc(Cl)c1)N/N=C/c1cc([N+](=O)[O-])ccc1O	-2	?	-3	0%	-2
CCOC(=O)c1sc(NC(=O)CNCc2cccnc2)c(C(=O)OCC)c1C	-1	10	-21	-1%	-2
CC(C)(C)c1ccc(C(=O)NC(=O)COC(=O)CCS(=O)(=O)c2ccccc2)cc1	-68*	8	4	-28%	8
O=C1N(Cc2cccnc2)C[C@@H]2C[C@@H](c3cccc(OCc4ccccc4)c3)N3CCC[C@@]123	3	-28	5	11%	-10
Cc1ccc(NC(=O)NC2CCCCC2)cc1Cl	-5	3	-71*	-2%	5
COC(=O)c1nn(-c2ccc3c(c2)CCN3C(C)=O)cc1O	-1	-14	-85*	4%	-9
CCn1c(=O)c(CCC(=O)N2CCN(c3ccccn3)CC2)c(C)c2c(C)nn(-c3cccc(C)c3)c21	-35*	21	-3	-6%	.
O=C(CC1C(=O)NCCN1C/C=C/c1ccccc1)NCCc1ccncc1 (configuration not stated)	-33*	1	7	0%	-4
CCc1nnc(N/N=C/c2cc(Br)c(O)cc2O)n1N	2	-80*	?	5%	-91*
COc1cc(C(=O)N(Cc2ccc(F)cc2)Cc2ccco2)cc(OC)c1OC	.	.	1	.	.
O=C(Nc1ccccc1C(F)(F)F)c1ccc2oc(=O)c(S(=O)(=O)c3ccc(F)cc3)cc2c1	.	.	-2	.	.
CCc1cc(=O)[nH]c(-n2[nH]c(-c3ccccc3)cc2=O)n1	2	-7	-6	3%	-10
CCOC(=O)c1ccccc1NC(=O)Cn1cc(C(=O)c2cccc(OC)c2)c(=O)c2ccc(C)nc21	.	.	-4	.	.
O=C(NCCc1ccccc1F)c1ccc(Sc2ccccc2Cl)c([N+](=O)[O-])c1	.	.	-2	.	.
S=c1[nH]nc(-c2n[nH]c3c2CCC3)n1N=Cc1ccc(OCc2ccccc2)cc1	.	.	2	.	.
NC(=O)c1ccc(Nc2nc(C(N)c3ccccc3Cl)cs2)cc1 (configuration not stated)	0	-7	1	.	-21
Cc1nc2ccccn2c1-c1csc(Nc2cccc(C(=O)O)c2)n1	-1	?	2	-7%	-71*
CC(C)c1cc(-c2nc(-c3ccc(Cl)cc3)no2)n[nH]1	.	.	-3	.	.
COCCNC(=O)/C(C#N)=C/c1c(N2CCN(C)CC2)nc2c(C)cccn2c1=O	-2	-2	5	-15%	-76*
O=C(Nc1cccc(Br)c1)Oc1cccc2cccnc12	1	-90*	2	.	?
CCC(=O)N1CCc2cc(S(=O)(=O)CCC(=O)NCc3ccccc3OC)ccc21	-57*	-2	-4	5%	.
COc1cc(C(Nc2ccccn2)c2ccc3ccc(C)nc3c2O)cc(OC)c1O (configuration not stated)	0	?	6	9%	-6
CCCCOc1cc(=O)[nH]c(=O)[nH]1	0	6	-51*	3%	6
Cc1cnc(C=NNC(N)=S)c2cccc(N)c12	-1	-79*	-25	.	-2
SMILES	CCT modulator	Six1-Eya2 blk	PI4K2A block	Eya2 phos inh	CtBP-E1A inh
Cc1ccc2c(c1)c1c(c(=O)n(Cc3ccccc3)c(=O)n1CC(=O)Nc1ccccc1F)n2C	.	.	4	.	.
COc1cccc(NC(=O)Cn2c(=O)n(CCCCC(=O)NCCc3ccccc3)c(=O)c3ccccc32)c1	.	.	1	.	.
COc1ccc(S(=O)(=O)N(CCC(=O)O)Cc2ccccc2)cc1	-50*	0	1	4%	11
Cc1ccc(Cl)cc1N1C(=O)CC(Sc2ccccc2N)C1=O (configuration not stated)	-33*	-9	-8	.	-5
CN(C)c1cccc2c1C(=O)c1ccccc1C2=O	-30	-86*	-13	-12%	-85*
CCCCc1ccc(NS(=O)(=O)c2cc3c4c(c2)CC(=O)N4CCC3)cc1	.	.	5	.	.
Cc1[nH]nc2nc(SCC(=O)NCC3CCCO3)n(-c3ccc(Br)cc3)c(=N)c12 (configuration not stated)	1	-65*	-2	4%	?
O=C1C(=Cc2cccs2)C(=O)c2ccccc21	-4	9	?	-1%	-13
Cc1ccc2nc(NC(=O)CSc3nccn3Cc3ccccc3)sc2c1	.	.	8	.	.
CCCCCCCCCCCC[N+](C)(C)Cc1ccccc1	.	.	2	.	.
COc1cccc(-n2c(SCC(=O)Nc3cc(C)on3)nc3ccccc3c2=O)c1	0	-1	11	0%	-6
CCOc1ccc(C(=O)N/N=C/c2ccc(-c3ccc(S(=O)(=O)Nc4ncccn4)cc3)o2)cc1	-1	?	-4	-23%	?
CCN(C(=O)COC(=O)/C=C/c1c(C)nn(-c2ccccc2)c1C)C1CCS(=O)(=O)C1 (configuration not stated)	0	-7	5	3%	-71*
N#C/C(=N\Nc1ccc(Cl)cc1)C(=O)c1ccccc1	2	-17	0	-7%	-6
CC1CCN(CCNC(=O)C2CCN(S(=O)(=O)c3cccc4nsnc34)CC2)CC1	-2	6	2	-7%	-23
CN(C)[C@@H](CCOc1cccc2ccccc12)c1ccccc1	.	.	-2	.	.
O=C(Nc1nc(-c2ccccn2)cs1)C1COc2ccccc2O1 (configuration not stated)	0	-91*	-4	-4%	?
O=C(OCc1c(F)cccc1Cl)c1cnccn1	-40*	8	2	6%	1
COc1ccc(S(=O)(=O)n2nc(OC(=O)c3c(-c4ccccc4Cl)noc3C)cc2N)cc1	-2	-72*	12	-4%	?
O=C(O)c1cccc(N2C(=O)c3cccc4cccc(c34)C2=O)c1	-1	5	4	-1%	-19
O=C(COc1ccccc1)NCC(=O)N/N=C/c1ccc(O)cc1O	0	-80*	4	8%	-91*
COc1ccc(OC)c(NC(=O)CN2C(=O)CSc3ccc(S(=O)(=O)N4CCCC4)cc32)c1	1	-3	-3	3%	-4
COc1ccc2[nH]c(=O)c(CN(C(=O)c3cccc(Cl)c3)c3ccccc3OC)cc2c1	.	.	0	.	.
Nc1nc(N)nc(-c2ccccn2)n1	-2	-81*	-8	-27%	-73*
Cc1cccc(C)c1OCc1cccc(C2Nc3ccccc3C(=O)N2Cc2ccco2)c1 (configuration not stated)	.	.	6	.	.
CCN1C(=O)N[C@@H](c2cccc(C(F)(F)F)c2)C(C(=O)OC)=C1C	-4	-2	1	.	6
O=C(CSc1nccc(=O)[nH]1)c1ccccc1Br	-2	-70*	-16	17%	-68*
COc1cc(/C=C(\C#N)C(=O)Nc2cccc(C(=O)O)c2)ccc1OCc1ccc(F)cc1	0	-14	-3	0%	-70*
COCCNc1nc2c(c(=O)n(C)c(=O)n2C)n1Cc1c(F)cccc1Cl	.	.	-5	.	.
O=C(O)c1cccc(Nc2nc(-c3cc4ccccc4oc3=O)cs2)c1	2	-78*	0	-1%	-79*
